High-throughput results (PubChem BioAssay)
Many of the other results were omitted from the sample, so hits are more common in it than they were.
FBPA Giardia inh – inhibitors of Giardia lamblia fructose-1,6-bisphosphate aldolase; 0.71% of 290,000 active; Potency, µM (top dose mostly 59.6 µM), for the others: at the highest dose activity, negative = inhibition, most hits filed as inhibitors; A8B2U2; AID 2451; purified Giardia FBPA; note: potency is the fitted concentration of half-maximal effect; % is set by controls: 0 for no effect and ±100 for the full control effect; nearly all actives have a fitted effect of over 55% in size
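Giardia FBPA (40 nM reagent) was preincubated 10 min at RT with compound (up to 57.5 uM final), then substrate plus GAPDH/TPI/NAD/arsenate coupling system with diaphorase/resazurin was added; resorufin fluorescence (525/598 nm) was read after 20 min.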
Cycloheximide cs – affects cycloheximide protein synthesis inhibition readout, counter-screen | cell reporter, cycloheximide protein synthesis inhibition counterscreen | max response, % | 12% of 300,000 active | AID 2314; in the data active = max response mostly above about 13%, no sharp cut-off; inactive = mostly below about 14%; note: read at 38.3 µM for the half of the compounds with a filed dose; 0% is about no effect
TbPYK inhibitor – inhibitors of Trypanosoma brucei pyruvate kinase. Q57TT1. TbPYK enzyme, Kinase-Glo Plus ATP luminescence, 45 min. Potency, µM (titrated, usually from 76.8 µM), inactives show top-dose activity, negative = inhibition, actives largely listed as inhibitors. 0.12% of 410,000 active. AID 624173; note: potency is the fitted concentration of half-maximal effect; % is set by controls: 0 for no effect and ±100 for the full control effect; nearly all actives have a fitted effect of over 50% in size
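TbPYK + substrate in 50 mM TEA pH 7.2, 100 mM KCl, 10 mM MgCl2, 0.05% BSA, 0.01% Tween-20; cpd pinned; ADP 130 uM final; 45 min RT; Kinase-Glo Plus 10 min; luminescence endpoint.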
LmPK inh – blocks Leishmania mexicana pyruvate kinase activity; Potency, µM (top dose mostly 57.5 µM), without a hit: top-dose activity change, negative = inhibition, most hits filed as inhibitors; purified LmPK, Kinase-Glo ATP luminescence, 1 h; 0.37% of 290,000 active; Q27686; AID 1721; note: potency is the fitted concentration of half-maximal effect; % is set by controls: 0 for no effect and ±100 for the full control effect
Target sequence (Q27686 whole entry, looked up): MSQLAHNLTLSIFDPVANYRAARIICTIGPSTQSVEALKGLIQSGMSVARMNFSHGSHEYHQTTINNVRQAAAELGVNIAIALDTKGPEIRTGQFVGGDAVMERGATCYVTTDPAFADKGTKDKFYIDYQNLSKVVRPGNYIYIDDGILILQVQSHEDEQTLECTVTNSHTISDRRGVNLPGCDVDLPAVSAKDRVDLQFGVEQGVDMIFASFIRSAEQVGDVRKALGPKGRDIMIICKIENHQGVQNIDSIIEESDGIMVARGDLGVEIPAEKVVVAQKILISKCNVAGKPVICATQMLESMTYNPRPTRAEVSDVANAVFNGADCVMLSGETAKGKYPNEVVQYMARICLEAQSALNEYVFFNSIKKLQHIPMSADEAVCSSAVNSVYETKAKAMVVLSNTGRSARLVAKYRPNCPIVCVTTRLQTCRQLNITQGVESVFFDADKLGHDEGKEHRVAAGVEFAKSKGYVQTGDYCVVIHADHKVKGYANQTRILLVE
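qHTS format; LmPK 0.1 nM; substrates PEP 0.5 mM and ADP 0.1 mM. One-hour room-temperature incubation, then coupled luciferase luminescence; 0.5 nM enzyme wells mark activation.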
RE007 growth inh – less growth of the S. pombe RE007 Vpr strain. 0.21% of 360,000 active. S. pombe RE007 Vpr strain, BacTiter-Glo ATP luminescence, 24 h. Potency, µM (top dose mostly 92.2 µM), without a hit: top-dose activity change, negative = less growth, actives largely listed as inhibitors; active = well fitted falling curve with a large enough effect; inconclusive = small, poorly fitted or top-dose-only effect; inactive = no such curve, though single readings can be large or run the other way; note: potency is the fitted concentration of half-maximal effect; % is set by controls: 0 for no effect and ±100 for the full control effect; nearly all actives have a fitted effect of over 50% in size
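Fission yeast strain RE007, carrying one chromosomally integrated HIV-1 vpr copy, was seeded at OD 0.01 in PMG+AL medium with 23 nL pinned compound. After 24 h at 30 °C and 99% humidity, viability was read by BacTiter-Glo luminescence.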
Shiga inhibitor – Shiga toxin inhibition | Vero cells, Shiga toxin protein synthesis inhibition reporter | inhibition, % at 38.7 µM | 9.2% of 290,000 active; in the data active = inhibition mostly above about 28%, no sharp cut-off; inactive = mostly below about 43%; note: 0% is about no effect
An asterisk follows results filed as active; ? = inconclusive; · = no result shown; [ ] = another dose, or the depositor's remark. Unless noted, calls come from the whole dose curve; as a rule, active = well fitted curve in the direction sought with a large enough effect; inconclusive = small, poorly fitted or top-dose-only effect, or another doubt; inactive = no such curve, though single readings can be large; an effect the other way counts as inactive or inconclusive.

SMILES	FBPA Giardia inh	Cycloheximide cs	TbPYK inhibitor	LmPK inh	RE007 growth inh	Shiga inhibitor
O=C(CN(C(=O)c1csnn1)c1ccc(Cl)cc1)NC1CCCC1	-1%	-4	1%	7%	-5%	8
c1ccc2nc(-c3nc4ccccc4o3)ccc2c1	-11%	6	?	3.2µM*	?	10
Cc1cccc(-n2ncc3c(NCc4ccccn4)ncnc32)c1	0%	29*	0%	5%	-5%	70*
O=C(NC1CCCC1)c1cc2c(=O)n3ccccc3nc2s1	·	·	-11%	·	12%	·
COc1ccccc1NC1=Nc2cccc3cccc1c23	-3%	14*	0%	2%	?	20
CCOC(=O)c1cn2nc(Oc3cccc(F)c3)ccc2n1	0%	31*	3%	0%	9%	49
Cc1cc(C)c(S(=O)(=O)N2CCOC2CNC(=O)C(=O)NCCCN2CCOCC2)c(C)c1 (stereo unspecified)	·	35*	0%	-10%	-17%	80*
O=C1CCC(=O)N1CC(O)COc1ccccc1 (stereo unspecified)	1%	-3	-3%	-2%	13%	3
Cc1ccc(S(=O)(=O)N[C@H](C(=O)OCC(=O)NC(=O)Nc2ccc3c(c2)OCCO3)C(C)C)cc1	-12%	19*	-12%	-3%	-5%	14
CC(=O)c1ccc(N2C(=O)[C@@H]3[C@H](C2=O)[C@H]2c4ccccc4C=NN2[C@@H]3C(C)=O)cc1	-6%	10*	-1%	7%	2%	32
COc1ccccc1N1C(=O)S/C(=C\c2cc(C)n(C)c2C)C1=O	-13%	29*	-10%	2%	-3%	56*
Cn1c(NC(=S)Nc2ccccc2)nc2ccccc21	-2%	47*	-21%	-6%	1%	65*
O=C(N/N=C/c1cccnc1)c1ccccc1Cl	7%	17*	-2%	-6%	-5%	61*
CCOc1ccc(S(=O)(=O)NC2=NCCCCC2)cc1	·	·	-7%	·	-1%	·
Cc1cc(N2CCOCC2)c(F)cc1C(=O)c1ccccc1	5%	0	0%	3%	13µM*	17
C/C(=N/N=C/c1ccccc1O)c1ccccc1O	4%	43*	0%	-6%	-14%	89*
Cc1ccc(-c2cc(N)n(-c3ccc(C)cc3)n2)cc1	0%	31*	0%	1%	-2%	57*
CCCC(=O)N1N=C(c2ccccc2)CC1c1cn(C)c2ccccc12 (stereo unspecified)	0%	27*	-1%	2%	34%	42
CC(=O)c1c(C)[nH]c(C(=O)Nc2ccc(S(=O)(=O)N(C)C)cc2)c1C	-2%	3	-2%	-14%	6%	9
O=C(OCCCc1cc2ccccc2c(=O)o1)c1ccc2c(c1)OCO2	·	·	2%	·	10%	·
COC(=O)c1ccc(N/C=C\C(=O)c2ccc3c(c2)OCO3)cc1	13%	18*	2%	1%	-22%	57*
CCOc1ccc(NC(=O)C2CC(=O)N(c3ccccc3F)C2)cc1 (stereo unspecified)	-2%	1	-8%	1%	6%	7
COc1ccc(OC)c(CN2C(=O)c3ccccc3C2c2nnnn2Cc2ccccc2)c1 (stereo unspecified)	·	·	5%	·	6%	·
Cc1ccc(O)c(C(=O)c2cnn(C(=O)Cc3csc(C)n3)c2)c1	18%	-1	-5%	-1%	25µM*	84
Cc1nc(COC(=O)c2c(C)nn(-c3ccccc3)c2C)cs1	4%	35*	-3%	-2%	-8%	100*
SMILES	FBPA Giardia inh	Cycloheximide cs	TbPYK inhibitor	LmPK inh	RE007 growth inh	Shiga inhibitor
COc1cccc(C(=O)N/N=C(\CC(C)C)c2ccccc2)c1	0%	22*	0%	6%	7%	55*
Cc1ccc(-c2nc(C#N)c(N3CCCCC3)o2)cc1	1%	2	-12%	1%	-11%	22
Cc1nn(C)c2ncc(C(=O)c3cc(F)ccc3O)cc12	-2%	-2	2%	10%	-16%	-10
COc1cccc(C(=O)NCC(C)(C)SCc2ccc(F)cc2)c1	5%	-3	2%	0%	-11%	-7
CCCSc1nsc(NC(=O)C(c2ccccc2)c2ccccc2)n1	2%	10	-6%	5%	2%	-6
CCN1/C(=C2\C(=O)N(C)C(=S)N2C)C=Cc2ccccc21	-19%	-4	?	?	-24%	11
O=C(CCCc1nc2ccccc2s1)NCc1ccccc1F	4%	13*	8%	3%	-15%	25
Cc1ccc(C(=O)NCCCN2CCOCC2)c(Cl)c1	4%	17*	0%	7%	10%	·
Cc1cccnc1NC(=O)CCCc1c[nH]c2ccccc12	·	3	3%	-2%	-1%	-3
C=CCn1c(=O)c(C(=O)Nc2ccccc2C)c(O)c2ccccc21	-15%	19*	-6%	4%	6%	20
N#C/C(=N\Nc1ccc(F)cc1)C(=O)C1CC1	-22%	20	5%	7%	-26%	29
COc1cc(/C=N/NC(=O)c2cccc([N+](=O)[O-])c2)ccc1OCc1ccc(C)cc1	1%	22*	4%	-1%	-1%	62*
Cc1ccsc1C(=O)Nc1nccs1	?	16*	-4%	?	4%	60*
Cc1cccc(C(=O)Nc2cccc(C(=O)N/N=C/c3ccc4c(c3)OCO4)c2)c1	3%	40*	-13%	-4%	13%	79*
CCOc1ccc(OCc2ccc(C(=O)N3CCCCC3)o2)cc1	·	23*	9%	-10%	-19%	40*
Nc1nc2ccccc2n1CCOc1ccc(Br)cc1	-5%	-3	0%	0%	-5%	-1
O=C(N/N=C/c1ccc([N+](=O)[O-])cc1)c1ccc2nc[nH]c2c1	-1%	2	-12%	0%	18%	20
CCOC(=O)c1oc2ccc(CNC3CCCCC3)c(Cl)c2c1C	7%	-1	5%	-1%	-10%	-3
COc1cccc(-n2c(C)nn(CCOc3ccccc3)c2=O)c1	2%	13	2%	-2%	-16%	61
COc1ccc(C(=O)O/N=C(/c2cccs2)C(C)(C)C)cc1	0%	-1	-3%	-3%	12%	12
Cc1nc(/N=C\N(C)C)sc1C(=O)Nc1ccccc1	21%	31	5%	1%	13%	51*
